AT treatment: candidate therapy for ataxia-telangiectasia; F2112 A-T fibroblasts, KAP-1 phosphorylation AlphaLISA; neocarzinostatin DNA damage 30 min before lysis; Potency, µM (doses to about 57.5 µM), most hits filed as activators; actives 0.19% (n = 320,000); AID 485349; note: nearly all actives have a fitted effect of over 45% in size
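hTERT-immortalized A-T patient fibroblasts (F2112), 500 cells/well in OPTI-MEM, 1% FBS, got compounds for 60 min, then NCS for 30 min at 37C. Lysates were then assayed for phospho-KAP-1 by AlphaLISA (anti-pKAP1 donor, anti-KAP1 acceptor beads), 6 hr at 25C.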
TRPV1 PAM: potentiators of human vanilloid receptor 1 (TRPV1). TRPV1-expressing cells, Fluo-8 calcium influx, capsaicin EC20 potentiation. potentiation, % at 8.33 µM. actives 0.02% (n = 320,000). AID 540277; in the data active = potentiation above about 80%; inconclusive = between about 30% and that limit
Target sequence (Q8NER1 whole entry, looked up): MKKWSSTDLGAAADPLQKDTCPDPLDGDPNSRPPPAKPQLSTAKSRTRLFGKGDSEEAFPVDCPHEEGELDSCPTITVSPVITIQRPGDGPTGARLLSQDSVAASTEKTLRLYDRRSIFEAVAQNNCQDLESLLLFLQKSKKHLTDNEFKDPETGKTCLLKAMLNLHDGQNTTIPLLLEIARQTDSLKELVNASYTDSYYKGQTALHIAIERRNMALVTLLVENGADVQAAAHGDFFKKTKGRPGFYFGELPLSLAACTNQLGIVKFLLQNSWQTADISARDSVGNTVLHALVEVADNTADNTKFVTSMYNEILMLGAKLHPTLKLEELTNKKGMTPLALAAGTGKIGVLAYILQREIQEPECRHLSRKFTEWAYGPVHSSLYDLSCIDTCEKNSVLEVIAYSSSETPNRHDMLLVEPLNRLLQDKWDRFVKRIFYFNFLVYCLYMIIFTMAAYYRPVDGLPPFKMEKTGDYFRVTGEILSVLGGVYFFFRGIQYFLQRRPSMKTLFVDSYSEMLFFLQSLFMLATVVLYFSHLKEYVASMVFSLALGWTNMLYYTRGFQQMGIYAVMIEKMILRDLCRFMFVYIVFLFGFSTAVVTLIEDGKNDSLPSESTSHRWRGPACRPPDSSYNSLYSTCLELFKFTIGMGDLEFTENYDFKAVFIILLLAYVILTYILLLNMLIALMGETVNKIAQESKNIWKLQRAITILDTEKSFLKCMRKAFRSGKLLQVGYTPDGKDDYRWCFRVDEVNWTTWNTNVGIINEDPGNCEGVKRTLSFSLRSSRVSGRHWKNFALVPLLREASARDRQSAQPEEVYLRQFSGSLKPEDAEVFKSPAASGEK
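Fluo-8 calcium influx in TRPV1-expressing cells, kinetic read (ex 480/em 520 nm). Compound added and read 3 min for agonist activity, followed by capsaicin at EC20 final and 2 min further read for enhancement.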
ASM inhibitor: inhibitors of human secretory acid sphingomyelinase | placental ASM, HMU-PC fluorogenic substrate, 60 min | Potency, µM (series often up to 57.5 µM), actives largely listed as inhibitors | actives 0.006% (n = 340,000)
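qHTS format. ASM enzyme prepared from human placenta hydrolyses the fluorogenic substrate HMU-PC0 (9 uM final) over 60 min at 37 °C after a 10 min compound preincubation.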
TSG101-PTAP inh: blocks PTAP/TSG101 interaction to inhibit HIV-1 budding; Q99816; Fluorescence polarization, FITC-PTAP peptide / Tsg101 binding; Potency, µM (titrated, usually from 115 µM), usual class: inhibitors; 340,000 tested, under 10 active; AID 493005; active = well fitted inhibition curve with a large enough effect in the main read-out, with a control signal flat, not every such curve was filed as active; inconclusive = small, poorly fitted or top-dose-only effect, or effect the other way, or a change in a side signal; inactive = no such curve, though single readings can be large or run the other way
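Compounds were pin-transferred onto Tsg101 binding domain (10 uM final) in HEPES pH 7.5 buffer, then FITC-PTAP peptide was added at 50 nM final. After 20 min at RT, polarization reported peptide displacement across a qHTS concentration series.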
TRPV1 ag: human TRPV1 agonism. activation, % at 8.33 µM. AID 540275. TRPV1-expressing cells, Fluo-8 calcium influx, agonist mode. actives 0.19% (n = 320,000). Q8NER1; in the data active = activation above about 80%; inconclusive = between about 30% and that limit
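Fluo-8 calcium influx in TRPV1-expressing cells, kinetic read (ex 480/em 520 nm). Compound added and read 3 min for agonist activity, followed by capsaicin at EC20 final and 2 min further read for enhancement.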
Large screens that a line does not name were inactive. An excerpt weighted towards active compounds, which were near 0.37% of everything screened. Unless noted, calls come from the whole dose curve; as a rule, active = well fitted curve in the direction sought with a large enough effect; inconclusive = small, poorly fitted or top-dose-only effect, or another doubt; inactive = no such curve, though single readings can be large; an effect the other way counts as inactive or inconclusive.

O=C(Nc1cc(F)c(Br)cc1F)c1ccc(Cl)cc1	TRPV1 ag inconclusive
Oc1ccc2ccccc2c1C=Nc1ccccc1Br	TSG101-PTAP inh inconclusive
COc1cccc(CNC(=S)Nc2ccc(Cl)cc2C)c1	TRPV1 ag 81
Cc1ccc(S(=O)(=O)c2cc3ccccc3oc2=O)cc1	none
COCCN(Cc1cc2cccc(C)c2[nH]c1=O)C(=O)c1ccccc1	none
O=C(O)c1ccc2c(c1)C(=O)N([C@H](Cc1c[nH]c3ccccc13)C(=O)O)C2=O	none (no result: TRPV1 PAM, ASM inhibitor, TSG101-PTAP inh, TRPV1 ag)
COc1ccc(CCNC(=O)Nc2ccc(F)cc2F)cc1OC	AT treatment 10µM
COC(=O)c1cccc(NC(=S)NCc2ccc(Cl)cc2)c1	TRPV1 ag 82
c1coc(CN2CNc3nc4ccccc4n3C2)c1	AT treatment 10µM
COC(=O)c1cn(NC(=O)c2ccc3c(c2)OCO3)c(=O)c2ccccc12	TRPV1 ag 80
Oc1ccc(COC2CCN(Cc3ccccc3)C2)c2cccnc12 (stereo not drawn)	none (no result: TRPV1 PAM, ASM inhibitor, TSG101-PTAP inh, TRPV1 ag)
CCN1C(=O)c2cccc3c(N)ccc(c23)C1=O	AT treatment 40µM, TSG101-PTAP inh inconclusive, TRPV1 ag 198
COc1ccccc1NC(=S)N(Cc1ccccc1)Cc1ccccn1	none
Cc1ccc(Nc2ncnc3sc(C)c(C)c23)cc1	TRPV1 ag 87
CNC(=O)c1[nH]nc2c1CCc1cc(OC)ccc1-2	AT treatment 10µM
CC12CCC(C(=O)NNc3ccccc3)(OC1=O)C2(C)C (stereo not drawn)	none
CCN(C(=O)c1cc2c(=O)n3ccccc3nc2n1CCCOC)C1CCCCC1	AT treatment 28µM, TRPV1 ag inconclusive
Cc1cccc(/C=C(\c2nc3ccccc3[nH]2)S(=O)(=O)c2ccccc2)c1	AT treatment 35µM
CCCCNC(=O)CCc1c(C)nc2c(c(C)nn2-c2ccccc2)c1C	TRPV1 ag 94
Cn1cnnc1SCC(=O)Nc1nc(-c2ccccc2)cs1	TRPV1 ag 89
COc1ccc(C2c3c(oc4ccc(Cl)cc4c3=O)C(=O)N2Cc2ccco2)cc1OC (stereo not drawn)	none (no result: ASM inhibitor, TSG101-PTAP inh)
COc1ccc(/C=N/NC(=O)c2cc(C)n(-c3ccccc3)c2C)cc1OC	TRPV1 ag inconclusive
CCc1cc2c(=O)c(-c3nc4ccccc4[nH]3)coc2c(CN2CCCCC2)c1O	TRPV1 ag inconclusive
O=C(NC1CCN(Cc2ccc(F)cc2)CC1)c1ccccc1	none
COc1cc2c(cc1OC)[C@@H]1O[C@](c3ccsc3)(C2)Oc2cc(C)n(-c3ccccc3)c(=O)c21	none (no result: ASM inhibitor, TSG101-PTAP inh)
CC1CC(NC(=O)c2cc3c(=O)n4ccccc4nc3n2C)CC(C)(C)C1 (stereo not drawn)	AT treatment 28µM
O=C(NCc1ccccc1)[C@@H]1C[C@H]1[C@@H](NP(=O)(c1ccccc1)c1ccccc1)c1ccccc1	TRPV1 ag 91
CCS(=O)(=O)N1CCC(C(=O)NC2CCCCCCC2)CC1	none
Cc1ccc(Oc2ccc(C(=O)NCc3ccncc3)cc2)cc1	TRPV1 ag inconclusive
CC(=O)Nc1ccc(C2=NN(c3ccccc3)C(c3ccccc3)C2)cc1 (stereo not drawn)	AT treatment 22µM, TRPV1 PAM inconclusive
CCOCc1c(C(=O)Nc2ccc(OC)nc2)oc2ccccc12	TRPV1 ag 90
COc1ccc(CN2CNc3nc4ccccc4n3C2)cc1	none (no result: AT treatment)
CCCCNc1c(-c2ccc(OC)c(SC3CCCCC3)c2)nc2cc(C)ccn12	AT treatment 32µM, TRPV1 ag 88
COc1ccc(N(C(=O)c2snc(C(N)=O)c2N)C(C(=O)NC2CCCC2)c2ccc(F)cc2)c(OC)c1 (stereo not drawn)	none
O=C(Nc1ccccc1O)N1c2ccccc2Sc2ccccc21	ASM inhibitor 25µM
S=C(NCc1ccc(Cl)cc1)Nc1ccc(Cl)cc1Cl	TRPV1 ag inconclusive
CN1/C(=C\C=C2/C(=O)Oc3ccccc3C2=O)C(C)(C)c2ccccc21	TSG101-PTAP inh inconclusive, TRPV1 ag 107
CCCCNc1c(-c2ccc(OC)c(SC3CCCCC3)c2)nc2cnccn12	AT treatment 22µM, TRPV1 ag inconclusive
COc1ccc2c(c1)CCc1c(C(=O)N3CCOCC3)noc1-2	TRPV1 ag 81
CCCCNc1c(-c2ccc(OC)c(SC3CCCCC3)c2)nc2ccc(Cl)cn12	none (no result: TRPV1 PAM, TRPV1 ag)
CCOC(=O)N1CCN(C(=O)Nc2ccc3nc(C)c(C)nc3c2)CC1	AT treatment 40µM
Cn1c2ccccc2c(=O)c2ccc(NCc3ccc4c(c3)OCO4)cc21	none (no result: AT treatment, TRPV1 PAM, TRPV1 ag)
CCC(=O)N(CCc1ccccc1)Cc1cc2cccc(C)c2[nH]c1=O	TRPV1 ag 88
O=C(Nc1ccc(F)cc1)c1cc2ccccc2o1	TRPV1 ag 98
COc1cc(NS(=O)(=O)c2ccc(C(=O)O)cc2)c2nc(C)ccc2c1	none (no result: AT treatment, ASM inhibitor, TSG101-PTAP inh)
COc1cc(C#Cc2c(-c3cncn3C)n(C)c3ccc(Br)cc23)cc(OC)c1	none (no result: TRPV1 PAM, TRPV1 ag)
Cc1ccccc1NC(=O)c1cc2ccccc2o1	TRPV1 ag inconclusive
Cc1ccc(N2C(=O)C3N=NN(CC(=O)N4N=C(c5ccccc5)CC4c4ccccc4)C3C2=O)cc1 (stereo not drawn)	TRPV1 PAM 84
COc1ccc(OCc2nnc3n2N=C(c2ccc(Br)cc2)CS3)cc1	none (no result: TRPV1 PAM, TRPV1 ag)
COc1ccc([C@]23Cc4cc(OC)c(OC)cc4C(O2)c2c(cc(-c4ccccc4)oc2=O)O3)cc1	none (no result: ASM inhibitor, TSG101-PTAP inh)
O=C1c2cccc3c(N4CCCCC4)ccc(c23)C(=O)N1c1ccccn1	TRPV1 ag inconclusive
COc1ccc(CNC(=O)COc2cc3c(c4oc(=O)cc(C)c24)CCC(C)(C)O3)cc1OC	TRPV1 ag 81
COc1ccc(CNC(=S)Nc2cccc(F)c2)cc1	TRPV1 ag 88
O=C(Nc1ccc(Cl)cn1)c1cc2c(s1)-c1ccccc1OC2	AT treatment 16µM (no result: TRPV1 PAM, TRPV1 ag)
O=C(CN1CCCCC1)Nc1nc(-c2ccccc2)cs1	TRPV1 ag inconclusive
CC(C)(C)c1cc(C(=O)Nc2ccc(F)cc2)n(Cc2ccc(F)cc2)n1	TRPV1 ag 88
COc1ccc(NC(=O)CN(C)S(=O)(=O)c2ccc3c(c2)CCC(=O)N3)c(OC)c1	TRPV1 ag inconclusive
O=C(NC12CC3CC(CC(C3)C1)C2)c1cccc(OC(F)F)c1	AT treatment 4µM
CCSc1nc2ccccc2n1C(=O)/C=C/c1ccc(OC)c(OC)c1	AT treatment 22µM
CC(=O)NC(c1ccco1)c1cc(Br)c2cccnc2c1O (stereo not drawn)	none (no result: TRPV1 PAM, ASM inhibitor, TSG101-PTAP inh, TRPV1 ag)
O=C(Nc1cccnc1Cl)c1cc2c(s1)-c1ccccc1OC2	TRPV1 ag inconclusive
Cc1c(C)c2c(OCC(=O)NCc3ccncc3)cc3c(c2oc1=O)CCC(C)(C)O3	TRPV1 ag 80
O=C(NC(=S)NC1CCN(Cc2ccccc2)CC1)c1ccc(F)cc1	AT treatment 1.4µM
COc1ccc(/C=C2/SC(=S)N(Cc3ccccc3)C2=O)cc1O	AT treatment 40µM, ASM inhibitor inconclusive
